Measurements taken from PubChem BioAssay (NCATS).
Inconclusive results are not listed. The source made the active and inactive calls. Calls follow the shape of the dose curve; as a rule, active = well fitted inhibition curve with a large enough effect; inconclusive = small, poorly fitted or top-dose-only effect; inactive = flat fitted curve, though single readings scatter.

What was measured:
[1] = Drug repurposing screens with cells derived from glioblastoma tumor samples (AID 1345199); settings: GBM patient neurospheres viability, ATP luminescence, 48 h; also: nearly all actives have a fitted effect of over 40% in size
Outline: (§1)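 Four patient lines of CD133+ GBM neurospheres were screened at several concentrations; hits were retested in those lines plus three slower-growing GBM lines, using 48-hour treatment and ATP-based viability.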

astro = control astrocytes; assay: as above; settings: viability, ATP luminescence, 48 h; series mostly up to 45.9 µM
Outline: as §1

[2] = at 45.9 µM (top of the series), tumour line B
[3] = at 45.9 µM (top of the series), tumour line D
[4] = at 46.1 µM (top of the series), tumour line C
% is scaled to controls: 0 for no effect and ±100 for the full control effect.

CC1CCC(NC(=O)N(CCCl)N=O)CC1 (stereo unspecified)
inactive: activity, negative = cell killing [1, 2] -5.97% | activity, negative = cell killing [1, 3] 0.785% | activity, negative = cell killing [1, 4] -19.7% | Potency (astro)

O=P(O)(O)OP(=O)(O)O
inactive: activity, negative = cell killing [1, 2] -12.9% | activity, negative = cell killing [1, 3] -11% | activity, negative = cell killing [1, 4] -5.23% | Potency (astro)

Cn1nnnc1SCC1=C(C(=O)O)N2C(=O)[C@@H](NC(=O)[C@H](O)c3ccccc3)[C@H]2SC1
inactive: activity, negative = cell killing ([1]; at 20 µM (top of the series), tumour line C) -9.7% | activity, negative = cell killing ([1]; at 21.2 µM (top of the series), tumour line B) -12.5% | activity, negative = cell killing ([1]; at 21.2 µM (top of the series), tumour line D) -10.9% | Potency (astro)

O=C(CCCCCCCCCCCCC1CCCC1)Nc1ccc(S(=O)(=O)c2ccc(NC(=O)CCCCCCCCCCCCC3CCCC3)cc2)cc1
inactive: activity, negative = cell killing [1, 2] 0.38% | activity, negative = cell killing [1, 3] -17.2% | activity, negative = cell killing [1, 4] -32.4% | Potency (astro)

NC(Cc1ccccc1)C(=O)O (stereo unspecified)
inactive: activity, negative = cell killing [1, 2] -8.84% | activity, negative = cell killing [1, 3] 10.2% | activity, negative = cell killing [1, 4] -12.6% | Potency (astro)

CC1=C[C@H](O)CC(C)(C)[C@H]1/C=C/C(C)=C/C=C/C(C)=C/C=C/C=C(C)/C=C/C=C(C)/C=C/C1=C(C)C[C@@H](O)CC1(C)C
inactive: activity, negative = cell killing [1, 2] -18.9% | activity, negative = cell killing [1, 3] -21.1% | activity, negative = cell killing [1, 4] -27.4% | Potency (astro)

N=C(N)c1ccc(/C=C/c2ccc(C(=N)N)cc2O)cc1
inactive: activity, negative = cell killing [1, 2] -18.3% | activity, negative = cell killing [1, 3] -9.46% | activity, negative = cell killing [1, 4] -14.7% | Potency (astro)

CC1CC(O)CC(C)(C)C1 (stereo unspecified)
inactive: activity, negative = cell killing [1, 2] -5.77% | activity, negative = cell killing [1, 3] -9.42% | activity, negative = cell killing [1, 4] -22% | Potency (astro)

CCOC(=O)[C@H](CS)NCCN[C@@H](CS)C(=O)OCC
inactive: activity, negative = cell killing [1, 2] -15.2% | activity, negative = cell killing [1, 3] -8.47% | activity, negative = cell killing [1, 4] -15.5% | Potency (astro)
